SMILES strings stand for the structures. This is part of a sample that, as a whole, favours compounds with a hit. Of some 83,000 tested, about 20% had one in any assay.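 Activity criterion: percent growth below 10, measured after cells in 96-well plates were exposed to a single compound concentration for 48 hours.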 A number with no mark means an inactive call. Active and inactive are the calls of the source.

Holding throughout (assay): NCI-60 one-dose screen, 48 h (100 = growth as untreated, 0 = no growth, -100 = all killed)
One assay concerns NCI-H23 lung. As to conditions: 10 µM unless noted.
The subject of another assay is NCI-H226 lung. As to conditions: 10 µM unless noted.
The test system of another assay is NCI-H322M lung. As to conditions: 10 µM unless noted.
The subject of the next assay is NCI-H460 lung. As to conditions: 10 µM unless noted.
The test system of a further assay is HOP-92 NSCLC. As to conditions: 10 µM.
The next assay deals with NCI-H522 lung. As to conditions: 10 µM.
The next assay deals with A549/ATCC NSCLC. As to conditions: 10 µM unless noted.
A further assay concerns 786-0 renal. As to conditions: 10 µM unless noted.
Another assay concerns COLO 205 colon. As to conditions: 10 µM unless noted.
Another assay has as its system DU-145 prostate. As to conditions: 10 µM unless noted.
In another assay the test system is MALME-3M melanoma. As to conditions: 10 µM unless noted.
The next assay relates to MDA-MB-231 breast. As to conditions: 10 µM unless noted.
The subject of another assay is RXF 393 renal. As to conditions: 10 µM unless noted.
The subject of a further assay is SF-295 CNS. As to conditions: 10 µM unless noted.
The next assay relates to SF-539 CNS. As to conditions: 10 µM unless noted.
The subject of a further assay is UACC-257 melanoma. As to conditions: 10 µM unless noted.
In the next assay the test system is M14 melanoma. As to conditions: 10 µM unless noted.
Another assay relates to K-562 leukemia. As to conditions: 10 µM unless noted.
Another assay relates to SF-268 CNS. As to conditions: 10 µM unless noted.

As for `COC1=C(OC)C(=O)c2ccccc2C1=O`, the growth in the assay with NCI-H23 lung was 81.5%; in the assay on NCI-H226 lung it was 102%; in the assay on NCI-H322M lung, 107%; in the assay with NCI-H460 lung it was 97.4%; with HOP-92 NSCLC, 95%; in the assay with NCI-H522 lung it was 94.8%. Further, the growth in the assay with A549/ATCC NSCLC is 96.9%; with 786-0 renal, 120%; in the assay on COLO 205 colon, 100%; with DU-145 prostate it was 112%; with MALME-3M melanoma, 126%; in the assay on MDA-MB-231 breast, 94%. Moreover, the growth with RXF 393 renal is 93.2%; with SF-295 CNS, 108%; in the assay with SF-539 CNS it was 102%; with UACC-257 melanoma, 76.7%; in the assay with M14 melanoma, 105%.

`COc1cc2ncnc(-n3ncc4cc(NC(=O)Nc5ccccc5)ccc43)c2cc1OC`: the growth is 3.14% (active) in the assay with NCI-H23 lung; -13.9% (active) in the assay on NCI-H226 lung; 30.9% in the assay on NCI-H322M lung; 26.8% in the assay on NCI-H460 lung; -20.3% (active) with HOP-92 NSCLC; 19.9% in the assay on NCI-H522 lung. Further, the growth in the assay on A549/ATCC NSCLC is 24.1%; in the assay with 786-0 renal it was 28%; in the assay on DU-145 prostate, 10.5%; in the assay with K-562 leukemia, 39.1%; with MALME-3M melanoma, -13.8% (active); in the assay with MDA-MB-231 breast, -8.14% (active). Besides, the growth was -84.3% (active) in the assay with RXF 393 renal; 21.7% with SF-268 CNS; 26.9% with SF-295 CNS; 0.968% (active) with SF-539 CNS; 28.7% in the assay with UACC-257 melanoma; 6.8% (active) in the assay on M14 melanoma.

As for `Cc1c(O)c(N=Nc2ccc(C(=O)O)c(O)c2)c2ccccc2c1O`, the growth is 92.3% in the assay on NCI-H23 lung; 104% with NCI-H226 lung; 105% in the assay with NCI-H322M lung; 96.7% with NCI-H460 lung; 77.7% with HOP-92 NSCLC; 100% in the assay with NCI-H522 lung. The growth with A549/ATCC NSCLC is 78.9%; with 786-0 renal, 104%; with DU-145 prostate, 94.3%; in the assay with K-562 leukemia, 60.6%; with MALME-3M melanoma, 97.4%; in the assay on MDA-MB-231 breast it was 86.4%. The growth with RXF 393 renal was 13.3%; with SF-268 CNS, 119%; in the assay with SF-295 CNS, 116%; with SF-539 CNS, 81.7%; in the assay on UACC-257 melanoma it was 95.6%; in the assay on M14 melanoma it was 53.4%.

With `C/C(CCC(=O)O)=N/Nc1ccc([N+](=O)[O-])cc1`, the growth is 87.8% in the assay with NCI-H23 lung; 93.3% in the assay on NCI-H226 lung; 93.5% in the assay on NCI-H322M lung; 38% in the assay on NCI-H460 lung; 74.9% in the assay on HOP-92 NSCLC; 61.2% in the assay with NCI-H522 lung. The growth in the assay on A549/ATCC NSCLC is 54%; in the assay with 786-0 renal it was 45.7%; in the assay with DU-145 prostate it was 82.2%; in the assay on K-562 leukemia, 22.3%; in the assay with MALME-3M melanoma it was 111%; with MDA-MB-231 breast it was 51.4%. Moreover, the growth in the assay with RXF 393 renal was 99.4%; with SF-268 CNS it was 72.3%; in the assay with SF-295 CNS, 2% (active); in the assay on SF-539 CNS it was 12.7%; in the assay on UACC-257 melanoma it was 90.3%; in the assay with M14 melanoma, 24.3%.

Consider `COc1ccc(C2C3(C#N)C(N)=NC(=C(C#N)C#N)C23C#N)cc1OC` (stereo not given), for which the growth is 104% with NCI-H23 lung; 109% with NCI-H226 lung; 111% in the assay with NCI-H322M lung; 119% with NCI-H460 lung; 76.8% in the assay with HOP-92 NSCLC; 107% with NCI-H522 lung. Also, the growth with A549/ATCC NSCLC is 107%; in the assay on 786-0 renal, 99.5%; in the assay with DU-145 prostate, 102%; in the assay with K-562 leukemia, 97.1%; with MALME-3M melanoma it was 112%; with MDA-MB-231 breast, 93.2%. Also, the growth in the assay with RXF 393 renal was 96.8%; with SF-268 CNS, 121%; with SF-295 CNS, 108%; in the assay with SF-539 CNS it was 94.2%; in the assay on UACC-257 melanoma it was 102%.

For `Cc1cc2c(-c3nc4ccccc4[nH]3)c(O)c(O)cc2c(O)c1-c1c(C)cc2c(-c3nc4ccccc4[nH]3)c(O)c(O)cc2c1O`, the growth was -19.5% (active) in the assay on NCI-H23 lung; -18.2% (active) with NCI-H226 lung; 20.2% in the assay with NCI-H322M lung; -53.7% (active) with NCI-H460 lung; 29.1% with HOP-92 NSCLC; -36.8% (active) in the assay on NCI-H522 lung. For the same compound, the growth was -25.4% (active) with A549/ATCC NSCLC; -11.1% (active) with 786-0 renal; 16.6% in the assay with DU-145 prostate; 6.02% (active) in the assay with K-562 leukemia; -6.72% (active) in the assay on MALME-3M melanoma; 23.3% with MDA-MB-231 breast. The growth in the assay with RXF 393 renal is -8.07% (active); in the assay with SF-268 CNS, 6.93% (active); in the assay with SF-295 CNS, -17.5% (active); in the assay with SF-539 CNS, -24.5% (active); with UACC-257 melanoma, -3.19% (active); with M14 melanoma, -3.53% (active).

Consider `CCOC(=O)c1c(C)oc2ncnc(Nc3ccc(C(=O)NCCc4ccccc4)cc3)c12`, for which the growth is 81.8% with NCI-H23 lung; 63.2% in the assay on NCI-H226 lung; 92.9% in the assay with NCI-H322M lung; 83% in the assay on NCI-H460 lung; 61.6% with HOP-92 NSCLC; 66.9% in the assay with NCI-H522 lung. The growth in the assay with A549/ATCC NSCLC was 56.6%; in the assay on 786-0 renal, 74.9%; in the assay with DU-145 prostate it was 82.1%; in the assay on K-562 leukemia, 89%; with MALME-3M melanoma, 89.5%; with MDA-MB-231 breast, 85.7%. The growth with RXF 393 renal was 71.8%; in the assay with SF-268 CNS, 74.1%; in the assay on SF-295 CNS it was 90.4%; in the assay on SF-539 CNS, 58.9%; in the assay with UACC-257 melanoma, 79.7%; with M14 melanoma, 81.3%.

For the compound `O=Nc1c(-c2c(O)[nH]c3cc(Br)ccc23)[nH]c2ccccc12`, the growth in the assay with NCI-H23 lung was -80.8% (active); in the assay with NCI-H226 lung, -39.4% (active); with NCI-H322M lung, 16.6%; with NCI-H460 lung it was -72.8% (active); with HOP-92 NSCLC it was 14.4%; in the assay with NCI-H522 lung, -29% (active). Further, the growth in the assay with A549/ATCC NSCLC was -61.9% (active); in the assay with 786-0 renal it was 6.13% (active); in the assay on DU-145 prostate, -88.8% (active); with K-562 leukemia it was -64.1% (active); in the assay on MALME-3M melanoma it was 61.6%; in the assay with MDA-MB-231 breast it was 9.57% (active). For the same compound, the growth in the assay on RXF 393 renal is -62.6% (active); in the assay on SF-268 CNS, -61% (active); in the assay with SF-295 CNS, -26.2% (active); in the assay with SF-539 CNS, -44.8% (active); in the assay on UACC-257 melanoma, -78.8% (active); in the assay with M14 melanoma, 31.1%.

For `COc1cc(NC(=O)CSc2nc3ccc(Cl)cc3c(=O)n2-c2ccc(F)cc2)cc(OC)c1OC`, the growth is 85.2% in the assay on NCI-H23 lung; 83.2% in the assay on NCI-H226 lung; 86.9% with NCI-H322M lung; 91.3% in the assay on NCI-H460 lung; 36% in the assay with HOP-92 NSCLC; 79.5% in the assay with NCI-H522 lung. The growth with A549/ATCC NSCLC is 83.8%; with 786-0 renal, 75.2%; in the assay on DU-145 prostate, 96.9%; with K-562 leukemia, 80.5%; in the assay with MALME-3M melanoma it was 85.8%; in the assay with MDA-MB-231 breast, 64.7%. Besides, the growth is 80.2% in the assay with RXF 393 renal; 79.8% in the assay on SF-268 CNS; 80% in the assay on SF-295 CNS; 98.4% in the assay on SF-539 CNS; 97.4% with UACC-257 melanoma; 84.8% in the assay with M14 melanoma.

These data come from PubChem BioAssay (NCI).
